Laboratory results reported in PubChem BioAssay (EPA / NIEHS).
Records with an inconclusive call do not appear. Active and inactive are the calls of the source. How the source made its calls, unless noted: active means hit-call score of the fitted dose curve at least 0.9, where 1 is the maximum; inactive means score below 0.9.

Experiments:
[1] = ATG_NFI_CIS: Attagene CIS-FACTORIAL HepG2 Assay for human Nuclear Factor I (NFI) (AID 2282989); conditions: HepG2 cis-regulatory reporter, NFI response element transcription; actives raise or lower the signal
Outline: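 Multiplexed cis-reporter system in human HepG2 cells reports native TF activity as reporter mRNA induction 24 h post-dose. Fragments labelled with 6-FAM, HpaI-digested and resolved by capillary electrophoresis; activity fitted both directions versus DMSO.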

[2] = target: Myc proto-oncogene protein (Homo sapiens) (UniProt P01106); test: ATG_Myc_CIS: Attagene CIS-FACTORIAL HepG2 Assay for human Myelocytomatosis (Myc) Proto-Oncogene Transcription Factor (AID 2282990); conditions: HepG2, Attagene cis-reporter transcription factor activity; actives raise or lower the signal
Outline: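 HepG2 cells transiently transfected with multiple cis-promoter-driven reporter transcription units, so endogenous TF activity is read. After 24 h compound exposure, reporter mRNA was quantified by RT-PCR, 6-FAM labelling, HpaI digestion and capillary electrophoresis; bidirectional fit versus DMSO.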

[3] = ATG_NRF2_ARE_CIS: Attagene CIS-FACTORIAL HepG2 Assay for human Nuclear Factor Erythroid 2 Related Factor 2 (NFR2) response to Antioxidant Response Elements (ARE) (AID 2282992); conditions: HepG2 Attagene ARE/NRF2 reporter, transcription factor activity; actives raise or lower the signal
Outline: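 Using transiently transfected HepG2 cells exposed for 24 h, reporter mRNA levels were determined by RT-PCR with fluorescent primer extension and capillary electrophoresis, analysed for gain or loss of signal against DMSO.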

[4] = ATG_Oct_MLP_CIS: Attagene CIS-FACTORIAL HepG2 Assay for human Octamer-Binding Transcription Factor (Oct) (AID 2282993); conditions: HepG2 Attagene cis-factorial Oct reporter, mRNA; actives raise or lower the signal
Outline: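 After 24 h compound exposure, transfected HepG2 cells were lysed for total RNA; reporter-specific cDNA was PCR-amplified, fluorescently labelled and sized by capillary electrophoresis. Bidirectional curve fitting used DMSO as baseline.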

[5] = target: Cellular tumor antigen p53 (Homo sapiens) (UniProt P04637); test: ATG_p53_CIS: Attagene CIS-FACTORIAL HepG2 Assay for human p53 Transcription Factor (AID 2282994); conditions: HepG2 p53 cis-element reporter, Attagene mRNA; actives raise or lower the signal
Outline: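 In HepG2 cells, reporter transcription units under cis-regulatory promoters were transiently introduced. Following 24 h treatment, RNA was processed to labelled, digested cDNA fragments read by capillary electrophoresis; fitting was bidirectional versus DMSO.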

[6] = target: human Peroxisome Proliferator-activated Receptor alpha (PPARa), PPARA (gene 5465) (UniProt Q07869); test: ATG_PPARa_TRANS: Attagene TRANS-FACTORIAL HepG2 Assay for human Peroxisome Proliferator-activated Receptor alpha (PPARa) (AID 2283001; active means hit-call score of the fitted dose curve at least 0.9, where 1 is the maximum;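 on AC50: potency for gain of reporter signal over DMSO so agonist or activator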)
Outline: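 Exposure: 24 h, transiently transfected HepG2 cells. Endpoint: GAL4-UAS reporter mRNA, RT-PCR with capillary electrophoresis fluorescence. Baseline: DMSO; increases fitted.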

[7] = target: human Peroxisome Proliferator-activated Receptor delta (PPARd), PPARD (gene 5467) (UniProt Q03181); test: ATG_PPARd_TRANS: Attagene TRANS-FACTORIAL HepG2 Assay for human Peroxisome Proliferator-activated Receptor delta (PPARd) (AID 2283002; active means hit-call score of the fitted dose curve at least 0.9, where 1 is the maximum)
Outline: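 HepG2 cells transiently transfected with multiplexed GAL4-UAS reporter units and exogenous chimeric NR-Gal4 proteins; 24 h compound exposure. Reporter mRNA measured by RT-PCR, 6-FAM labelling, HpaI digestion and capillary electrophoresis; gain of signal versus DMSO.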

[8] = target: Peroxisome proliferator-activated receptor gamma (Homo sapiens) (UniProt P37231); test: ATG_PPARg_TRANS: Attagene TRANS-FACTORIAL HepG2 Assay for human Peroxisome Proliferator-activated Receptor-gamma (PPARg) (AID 2283007; active means hit-call score of the fitted dose curve at least 0.9, where 1 is the maximum)
Outline: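 Endpoint reflects upward reporter mRNA change versus DMSO controls. Setup: transiently transfected HepG2, GAL4-UAS reporters driven by chimeric NR-Gal4, 24 h incubation, RT-PCR with capillary electrophoresis read-out.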

[9] = target: Nuclear receptor subfamily 1 group I member 2 (Homo sapiens) (UniProt O75469); test: ATG_PXR_TRANS: Attagene TRANS-FACTORIAL HepG2 Assay for human Pregnane X Receptor (PXR) (AID 2283008; active means hit-call score of the fitted dose curve at least 0.9, where 1 is the maximum)
Outline: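 Multiplexed TRANS reporter panel in HepG2; this component tracks PXR-Gal4-driven reporter mRNA after 24 h dosing, measured by RT-PCR with capillary electrophoresis fluorescence, fitted against DMSO.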

[10] = ATG_NF_kB_CIS: Attagene CIS-FACTORIAL HepG2 Assay for human Nuclear Factor Kappa B (NF-kB) (AID 2282991); conditions: HepG2 Attagene cis-factorial NF-kB reporter mRNA; actives raise or lower the signal
Outline: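 Endpoint from a 52-component multiplexed HepG2 reporter panel: cis-regulated transcription units transiently transfected, 24 h dosing, reporter mRNA quantified by RT-PCR and capillary electrophoresis, scored as increase or decrease against DMSO.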

[11] = target: Retinoic acid receptor alpha (Homo sapiens) (UniProt P10276); test: ATG_RARa_TRANS: Attagene TRANS-FACTORIAL HepG2 Assay for human Retinoic Acid Receptor alpha (RARa) (AID 2283005; active means hit-call score of the fitted dose curve at least 0.9, where 1 is the maximum)
Outline: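 HepG2 cells transiently transfected with multiple reporter units expressing chimeric RARα-GAL4 fusion, with GAL4-UAS-driven reporters. After 24 h compound exposure, reporter mRNA induction quantified by RT-PCR and capillary electrophoresis with fluorescent labeling; gain-of-signal fitted relative to DMSO control.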

[12] = target: human Retinoic Acid Receptor gamma (RARg), RARG (gene 5916) (UniProt P13631); test: ATG_RARg_TRANS: Attagene TRANS-FACTORIAL HepG2 Assay for human Retinoic Acid Receptor gamma (RARg) (AID 2283009; active means hit-call score of the fitted dose curve at least 0.9, where 1 is the maximum)
Outline: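 Gain-of-signal relative to DMSO is reported from fluorescent capillary electrophoresis of RT-PCR reporter products. These came from HepG2 cells expressing transfected RARg-GAL4 chimeras with UAS reporters, harvested 24 h after dosing.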

[13] = BSK_3C_TissueFactor: BioMAP Diversity Plus: 3C Assay for Tissue Factor Biomarker Activity (AID 2282997); conditions: BioMAP 3C HUVEC, tissue factor biomarker readout; actives raise or lower the signal
Outline: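 In this endothelial system, HUVEC are treated for 24 h and Tissue Factor is assessed by ELISA, normalised to DMSO.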

[14] = BSK_3C_uPAR: BioMAP Diversity Plus: 3C Assay for Urokinase-type plasminogen activator receptor (uPAR) Biomarker Activity (AID 2282998); conditions: BioMAP 3C HUVEC, uPAR biomarker ELISA; actives raise or lower the signal
Outline: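 Values derive from bidirectional curve fitting relative to DMSO, which served as baseline of activity. uPAR was measured by ELISA in human umbilical vein endothelial primary cultures 24 h after compound addition.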

[15] = BSK_3C_VCAM1: BioMAP Diversity Plus: 3C Assay for Vascular cell adhesion molecule 1 (VCAM1) Biomarker Activity (AID 2282999); conditions: BioMAP 3C HUVEC, VCAM1 ELISA, cytokine-stimulated; actives raise or lower the signal
Outline: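 Vascular primary endothelium (human umbilical vein) was exposed to chemicals and assayed 24 h later. VCAM-1 levels came from ELISA, with DMSO serving as baseline for bidirectional fitting.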

[16] = BSK_4H_Eotaxin3: BioMAP Diversity Plus: 4H Assay for Eotaxin 3 Biomarker Activity (AID 2283000); conditions: primary human endothelial cells (HUVEC); actives raise or lower the signal
Outline: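 ELISA quantitation of CCL26 (Eotaxin-3) protein from chemically dosed human vascular endothelial cells at 24 h; increases and decreases both scored relative to DMSO-treated baseline.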

[17] = read-out: Intercellular Adhesion Molecule 1 (ICAM1), ICAM1 (gene 3383); test: BSK_3C_ICAM1: BioMAP Diversity Plus: 3C Assay for Intercellular Adhesion Molecule 1 (ICAM1) Biomarker Activity (AID 2283003); conditions: primary human endothelial cells (HUVEC); actives raise or lower the signal
Outline: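 Using DMSO as baseline, bidirectional curve fitting was applied to ICAM-1 ELISA signals from HUVEC in the 3C system, measured 24 h after compound addition.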

[18] = BSK_3C_Proliferation: Cell Proliferation Assessment in the BioMAP Diversity Plus: 3C Assay (AID 2283006); conditions: primary human endothelial cells (HUVEC);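 on AC50: potency may reflect either rise or fall in cell number versus DMSO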
Outline: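 Measured here: sulforhodamine B (0.1%) staining of TCA-fixed sub-confluent umbilical vein endothelial cultures 48 h post-dosing, absorbance 560 nm. DMSO served as negative control and baseline; both signal gain and loss were modelled.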

[19] = target: human Retinoic Acid Receptor beta (RARb), RARB (gene 5915) (UniProt P10826); test: ATG_RARb_TRANS: Attagene TRANS-FACTORIAL HepG2 Assay for human Retinoic Acid Receptor beta (AID 2283004; active means hit-call score of the fitted dose curve at least 0.9, where 1 is the maximum)
Outline: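 Fluorescent capillary-electrophoresis detection of GAL4-UAS reporter mRNA defines the endpoint, with induction over DMSO-treated wells scored as activity. Transiently transfected human hepatoma HepG2 cells expressing exogenous NR–Gal4 proteins are exposed to test chemicals for 24 h.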

[20] = target: human RAR-related Orphan Receptor beta (RORb), RORB (gene 6096) (UniProt Q92753); test: ATG_RORb_TRANS: Attagene TRANS-FACTORIAL HepG2 Assay for human RAR-related Orphan Receptor beta (RORb) (AID 2283010; active means hit-call score of the fitted dose curve at least 0.9, where 1 is the maximum)
Outline: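 Multiplexed transcription-factor reporter assay: HepG2 cells transiently carrying NR-Gal4/GAL4-UAS constructs, 24 h treatment, mRNA quantified by RT-PCR plus capillary electrophoresis fluorescence; activity scored as induction over DMSO.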

Measured: AC50

Chain of human Retinoic Acid Receptor gamma (RARg), RARG (gene 5916) (P13631 whole entry, looked up, the tested form may be a part): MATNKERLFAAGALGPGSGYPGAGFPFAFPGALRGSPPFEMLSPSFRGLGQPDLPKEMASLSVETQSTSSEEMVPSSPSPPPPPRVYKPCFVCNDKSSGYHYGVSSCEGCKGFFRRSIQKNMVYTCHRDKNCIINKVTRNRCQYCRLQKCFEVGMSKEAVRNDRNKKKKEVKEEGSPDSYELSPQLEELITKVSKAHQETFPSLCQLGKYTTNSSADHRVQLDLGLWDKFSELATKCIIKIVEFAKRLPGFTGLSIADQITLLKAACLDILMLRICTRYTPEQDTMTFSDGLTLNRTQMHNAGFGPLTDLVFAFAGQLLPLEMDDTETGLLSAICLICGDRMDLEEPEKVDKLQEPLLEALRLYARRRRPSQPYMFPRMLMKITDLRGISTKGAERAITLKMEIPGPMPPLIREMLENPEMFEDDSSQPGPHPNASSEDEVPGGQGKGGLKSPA
Chain of human Retinoic Acid Receptor beta (RARb), RARB (gene 5915) (P10826 whole entry, looked up, the tested form may be a part): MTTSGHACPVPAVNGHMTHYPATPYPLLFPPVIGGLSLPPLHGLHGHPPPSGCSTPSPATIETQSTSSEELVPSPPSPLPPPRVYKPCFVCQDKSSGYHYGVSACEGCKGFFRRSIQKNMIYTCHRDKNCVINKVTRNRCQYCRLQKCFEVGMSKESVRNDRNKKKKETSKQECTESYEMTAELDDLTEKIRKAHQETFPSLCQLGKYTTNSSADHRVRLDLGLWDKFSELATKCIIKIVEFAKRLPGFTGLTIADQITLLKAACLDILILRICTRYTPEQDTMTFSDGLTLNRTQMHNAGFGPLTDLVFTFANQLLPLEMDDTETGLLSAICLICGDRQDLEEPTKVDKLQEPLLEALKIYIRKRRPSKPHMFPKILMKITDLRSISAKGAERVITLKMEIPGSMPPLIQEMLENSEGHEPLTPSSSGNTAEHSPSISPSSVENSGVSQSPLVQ
Chain of human Peroxisome Proliferator-activated Receptor delta (PPARd), PPARD (gene 5467) (Q03181 whole entry, looked up, the tested form may be a part): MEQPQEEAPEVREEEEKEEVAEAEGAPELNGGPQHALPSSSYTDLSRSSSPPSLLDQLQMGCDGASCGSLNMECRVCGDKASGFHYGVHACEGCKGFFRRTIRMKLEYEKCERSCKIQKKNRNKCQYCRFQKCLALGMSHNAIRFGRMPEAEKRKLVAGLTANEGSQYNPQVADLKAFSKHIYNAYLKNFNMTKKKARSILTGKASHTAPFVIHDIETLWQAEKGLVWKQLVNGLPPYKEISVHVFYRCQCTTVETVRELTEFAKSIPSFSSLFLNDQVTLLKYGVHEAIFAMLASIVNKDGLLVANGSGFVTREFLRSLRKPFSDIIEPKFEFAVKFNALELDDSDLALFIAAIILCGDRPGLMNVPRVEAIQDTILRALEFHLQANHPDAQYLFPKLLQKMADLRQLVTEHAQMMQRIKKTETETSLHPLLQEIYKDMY
Chain of human Peroxisome Proliferator-activated Receptor alpha (PPARa), PPARA (gene 5465) (Q07869 whole entry, looked up, the tested form may be a part): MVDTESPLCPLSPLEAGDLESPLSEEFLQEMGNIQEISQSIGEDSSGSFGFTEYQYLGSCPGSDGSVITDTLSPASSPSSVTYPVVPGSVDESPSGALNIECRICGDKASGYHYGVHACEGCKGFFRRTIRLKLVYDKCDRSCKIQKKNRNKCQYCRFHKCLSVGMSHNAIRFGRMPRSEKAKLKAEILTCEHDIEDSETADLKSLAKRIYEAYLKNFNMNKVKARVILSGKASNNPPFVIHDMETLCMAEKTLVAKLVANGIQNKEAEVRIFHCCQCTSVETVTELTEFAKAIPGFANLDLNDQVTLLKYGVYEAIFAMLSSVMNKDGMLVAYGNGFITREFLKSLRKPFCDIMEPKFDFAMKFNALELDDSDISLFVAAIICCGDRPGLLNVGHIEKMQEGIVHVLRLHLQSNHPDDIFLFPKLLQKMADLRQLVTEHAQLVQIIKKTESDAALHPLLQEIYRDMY
Chain of Retinoic acid receptor alpha (Homo sapiens) (P10276 whole entry, looked up, the tested form may be a part): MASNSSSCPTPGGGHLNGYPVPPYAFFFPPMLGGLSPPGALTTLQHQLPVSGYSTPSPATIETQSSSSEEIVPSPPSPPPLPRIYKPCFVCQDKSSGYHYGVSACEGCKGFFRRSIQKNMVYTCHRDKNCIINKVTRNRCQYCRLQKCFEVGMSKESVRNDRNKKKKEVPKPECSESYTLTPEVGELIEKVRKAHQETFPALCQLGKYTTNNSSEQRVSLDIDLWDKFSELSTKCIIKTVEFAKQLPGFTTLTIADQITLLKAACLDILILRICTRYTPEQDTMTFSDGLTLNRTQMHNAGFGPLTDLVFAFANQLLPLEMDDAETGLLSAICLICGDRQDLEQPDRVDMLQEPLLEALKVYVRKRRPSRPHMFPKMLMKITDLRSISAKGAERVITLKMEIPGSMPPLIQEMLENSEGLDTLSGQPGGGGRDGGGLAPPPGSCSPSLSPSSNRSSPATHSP
Chain of Cellular tumor antigen p53 (Homo sapiens) (P04637 whole entry, looked up, the tested form may be a part): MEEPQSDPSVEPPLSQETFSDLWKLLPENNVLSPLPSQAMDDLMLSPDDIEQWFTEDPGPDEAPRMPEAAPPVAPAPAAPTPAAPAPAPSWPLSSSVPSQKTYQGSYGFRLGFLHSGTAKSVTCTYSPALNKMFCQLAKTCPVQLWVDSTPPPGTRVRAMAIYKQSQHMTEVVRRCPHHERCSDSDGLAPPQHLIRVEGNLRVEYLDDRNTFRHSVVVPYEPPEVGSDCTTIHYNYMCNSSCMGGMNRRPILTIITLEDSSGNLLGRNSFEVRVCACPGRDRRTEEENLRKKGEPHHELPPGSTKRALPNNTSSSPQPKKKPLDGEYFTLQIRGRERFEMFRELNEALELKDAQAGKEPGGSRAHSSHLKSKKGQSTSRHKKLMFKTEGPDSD
Chain of human RAR-related Orphan Receptor beta (RORb), RORB (gene 6096) (Q92753 whole entry, looked up, the tested form may be a part): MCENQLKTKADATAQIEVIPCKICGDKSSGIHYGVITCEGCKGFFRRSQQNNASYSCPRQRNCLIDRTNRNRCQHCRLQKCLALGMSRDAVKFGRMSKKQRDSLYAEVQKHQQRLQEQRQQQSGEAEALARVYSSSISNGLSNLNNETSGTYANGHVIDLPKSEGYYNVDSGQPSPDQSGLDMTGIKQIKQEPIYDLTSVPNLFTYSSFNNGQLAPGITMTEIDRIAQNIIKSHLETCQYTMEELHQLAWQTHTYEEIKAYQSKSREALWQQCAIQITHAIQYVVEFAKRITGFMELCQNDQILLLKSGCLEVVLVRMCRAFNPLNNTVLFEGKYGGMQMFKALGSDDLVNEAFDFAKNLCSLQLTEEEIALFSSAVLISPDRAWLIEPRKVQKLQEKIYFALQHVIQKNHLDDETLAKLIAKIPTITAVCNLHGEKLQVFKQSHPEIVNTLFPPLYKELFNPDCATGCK
Chain of Nuclear receptor subfamily 1 group I member 2 (Homo sapiens) (O75469 whole entry, looked up, the tested form may be a part): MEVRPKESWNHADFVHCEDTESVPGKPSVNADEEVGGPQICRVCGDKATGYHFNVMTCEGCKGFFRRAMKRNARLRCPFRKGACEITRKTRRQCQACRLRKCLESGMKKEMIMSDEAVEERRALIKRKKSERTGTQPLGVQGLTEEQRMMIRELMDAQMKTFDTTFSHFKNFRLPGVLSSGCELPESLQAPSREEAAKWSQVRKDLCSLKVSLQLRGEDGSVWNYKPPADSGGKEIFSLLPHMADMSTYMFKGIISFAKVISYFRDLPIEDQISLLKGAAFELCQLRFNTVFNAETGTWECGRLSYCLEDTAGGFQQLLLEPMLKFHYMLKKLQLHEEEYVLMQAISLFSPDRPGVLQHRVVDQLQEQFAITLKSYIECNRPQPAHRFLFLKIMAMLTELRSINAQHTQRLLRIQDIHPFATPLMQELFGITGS
Chain of Myc proto-oncogene protein (Homo sapiens) (P01106 whole entry, looked up): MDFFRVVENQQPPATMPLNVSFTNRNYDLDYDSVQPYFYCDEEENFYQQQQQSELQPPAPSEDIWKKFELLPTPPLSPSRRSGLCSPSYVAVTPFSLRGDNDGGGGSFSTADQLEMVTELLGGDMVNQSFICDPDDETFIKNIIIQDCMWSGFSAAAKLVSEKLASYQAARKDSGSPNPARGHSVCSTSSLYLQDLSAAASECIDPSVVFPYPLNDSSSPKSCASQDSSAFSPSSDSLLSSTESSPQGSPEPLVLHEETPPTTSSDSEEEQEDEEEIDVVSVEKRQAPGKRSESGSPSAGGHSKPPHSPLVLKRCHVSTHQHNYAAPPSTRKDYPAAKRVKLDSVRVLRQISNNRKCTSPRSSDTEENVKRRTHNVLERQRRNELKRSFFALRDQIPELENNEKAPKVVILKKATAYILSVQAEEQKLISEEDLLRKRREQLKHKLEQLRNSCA
Chain of Peroxisome proliferator-activated receptor gamma (Homo sapiens) (P37231 whole entry, looked up, the tested form may be a part): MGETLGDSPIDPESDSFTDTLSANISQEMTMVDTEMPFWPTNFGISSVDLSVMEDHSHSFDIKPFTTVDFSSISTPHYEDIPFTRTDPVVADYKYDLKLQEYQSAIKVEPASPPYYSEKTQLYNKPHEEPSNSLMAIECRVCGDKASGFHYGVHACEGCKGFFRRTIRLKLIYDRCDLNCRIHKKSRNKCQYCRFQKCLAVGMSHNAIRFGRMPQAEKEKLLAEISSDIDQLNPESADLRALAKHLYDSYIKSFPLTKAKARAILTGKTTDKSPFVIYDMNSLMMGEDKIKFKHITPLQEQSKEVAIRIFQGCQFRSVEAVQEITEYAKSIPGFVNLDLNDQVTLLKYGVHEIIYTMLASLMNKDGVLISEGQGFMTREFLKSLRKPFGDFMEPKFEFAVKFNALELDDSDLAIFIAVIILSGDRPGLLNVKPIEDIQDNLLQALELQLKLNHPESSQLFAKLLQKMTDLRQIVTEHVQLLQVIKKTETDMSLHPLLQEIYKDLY

C=C(C)C(=O)OCCOC1CC2CC1C1C=CCC21 (stereo unspecified)
inactive: [1] | [2] | [4] | [5] | [6] | [7] | [8] | [9]
active: [3] 177 µM

Cc1occc(=O)c1OC(=O)C(C)C
inactive: [1] | [2] | [3] | [4] | [5] | [6]

c1ccc2[nH]cnc2c1
inactive: [1] | [2] | [10] | [3] | [5] | [6] | [11] | [9] | [12]

CC(C=O)Cc1ccc(C(C)(C)C)cc1 (stereo unspecified)
inactive: [1] | [2] | [4] | [5] | [7]
active: [3] 26.4 µM | [13] 31.1 µM | [14] 32.9 µM | [15] 36.4 µM | [16] 36 µM | [6] 40.7 µM | [17] 31.1 µM | [18] 30.9 µM | [8] 79.1 µM | [9] 23.1 µM

CC[N+](C)(CC)CC
inactive: [1] | [2] | [3] | [4] | [5] | [6] | [11] | [8] | [9] | [12]

Cc1ccc(OC(=O)c2ccccc2O)cc1
active: [3] 51.2 µM
inactive: [1] | [2] | [10] | [5] | [6] | [8] | [9]

CCCCC(CC)COC(C)=O (stereo unspecified)
inactive: [1] | [2] | [10] | [3] | [6] | [7] | [19] | [11] | [9] | [12]

CC(=O)O[C@H]1C[C@@H]2CC[C@@]1(C)C2(C)C
inactive: [1] | [2] | [10] | [3] | [5] | [6] | [19] | [11] | [8] | [9] | [12]

COc1ccc(CCO)cc1
inactive: [1] | [2] | [10] | [3] | [6] | [19] | [8] | [12]

CCCC(C)C(O)CC (stereo unspecified)
inactive: [1] | [2] | [3] | [4] | [5] | [6] | [19] | [11] | [8] | [9] | [12]

CS(=O)(=O)OCCCCOS(C)(=O)=O
not listed: [6] | [9] | [10] | [12] | [14] | [19]
inactive: all other assays above

CCOC(=O)CCc1ccccc1
inactive: [1] | [2] | [10] | [3] | [5] | [6] | [8] | [9] | [12]

CC=Cc1ccc(OCC)c(O)c1
active: [8] 31.8 µM | [9] 53.6 µM
not listed: [7] | [10] | [11] | [12] | [14] | [19] | [20]
inactive: all other assays above

COC(C)(C)CCO
inactive: [1] | [2] | [3] | [4] | [5] | [6] | [7] | [19] | [9]

Nc1ccc(N)c2c1C(=O)c1ccccc1C2=O
inactive: [1] | [2] | [5] | [6] | [7] | [19] | [9] | [12] | [20]
active: [3] 5.63 µM | [4] 3.47 µM | [8] 11.3 µM

O=C(CS)OCCOC(=O)CS
active: [10] 43.8 µM | [3] 148 µM | [5] 100 µM
inactive: [1] | [2] | [6] | [8]

C=C1CC[C@H](O)C/C1=C/C=C1\CCC[C@]2(C)[C@@H]([C@H](C)/C=C/[C@H](C)C(C)C)CC[C@@H]12
inactive: [1] | [2] | [5] | [8]
active: [10] 44.5 µM | [3] 27 µM | [9] 3.81 µM

IC(I)I
not listed: [10] | [14]
inactive: all other assays above
